The results in this text go back to PubChem BioAssay (NCI).

Common to all, as to assay: NCI-60 one-dose screen, 48 h (100 = growth as untreated, 0 = no growth, -100 = all killed)
One assay has as its system EKVX NSCLC. The following applies: 10 µM unless noted.
The next assay deals with SN12C renal. The following applies: 10 µM unless noted.
In another assay the test system is UO-31 renal. The following applies: 10 µM unless noted.
Another assay deals with TK-10 renal. The following applies: 10 µM unless noted.
Another assay deals with ACHN renal. The following applies: 10 µM unless noted.
For the next assay, the system named is CAKI-1 renal. The following applies: 10 µM.
The next assay relates to A498 renal. The following applies: 10 µM unless noted.
In a further assay the test system is CCRF-CEM leukemia. The following applies: 10 µM unless noted.
The next assay deals with RPMI-8226 leukemia. The following applies: 10 µM unless noted.
In another assay the test system is OVCAR-8 ovarian. The following applies: 10 µM unless noted.
The test system of the next assay is OVCAR-5 ovarian. The following applies: 10 µM unless noted.
The subject of the next assay is OVCAR-4 ovarian. The following applies: 10 µM unless noted.
In another assay the test system is SK-OV-3 ovarian. The following applies: 10 µM unless noted.
For the next assay, the system named is IGROV1 ovarian. The following applies: 10 µM unless noted.
A further assay deals with HS 578T breast. The following applies: 10 µM unless noted.
The test system of the next assay is NCI/ADR-RES ovarian. The following applies: 10 µM unless noted.
Another assay concerns MOLT-4 leukemia. The following applies: 10 µM unless noted.
The test system of the next assay is SR leukemia. The following applies: 10 µM unless noted.

The panel holds about 83,000 compounds, 20% with a hit somewhere; the sample as a whole holds those more often.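 Method: cells in 96-well plates; compound added at one concentration; 48 h incubation; percent growth measured; values under 10 scored active.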 A number with no mark means an inactive call. Active and inactive are the calls of the source.

Take `Clc1ccccc1/C=C/c1nn2c(-c3ccncc3)nnc2s1`: the growth was 94.2% with EKVX NSCLC; 103% in the assay on SN12C renal; 93.1% with UO-31 renal; 126% in the assay with TK-10 renal; 104% in the assay on ACHN renal; 87.9% in the assay with CAKI-1 renal. The growth in the assay on A498 renal was 95.2%; in the assay with CCRF-CEM leukemia, 97.6%; with RPMI-8226 leukemia it was 101%; in the assay on OVCAR-8 ovarian it was 103%; in the assay on OVCAR-5 ovarian it was 109%; in the assay on OVCAR-4 ovarian, 103%. For the same compound, the growth in the assay on SK-OV-3 ovarian was 121%; in the assay with IGROV1 ovarian it was 102%; in the assay with HS 578T breast, 97.7%; with NCI/ADR-RES ovarian it was 106%.
Regarding `CNC(=O)c1cc(Oc2ccc3nc(NC(=O)c4ccc(CN5CCCN(C)CC5)c(C(F)(F)F)c4)sc3c2)ccn1`, the growth in the assay on EKVX NSCLC was 40.1%; in the assay with SN12C renal, 54.9%; in the assay on UO-31 renal, 4.18% (active); in the assay on TK-10 renal, 47.9%; in the assay on ACHN renal, 4.16% (active); with CAKI-1 renal it was 14.6%. The growth was 66.2% in the assay with A498 renal; 8.38% (active) with CCRF-CEM leukemia; -35.2% (active) in the assay on MOLT-4 leukemia; -59.8% (active) in the assay with SR leukemia; -31.1% (active) with RPMI-8226 leukemia; 32.4% in the assay on OVCAR-8 ovarian. Besides, the growth with OVCAR-5 ovarian is 53.6%; in the assay on OVCAR-4 ovarian it was 52.3%; in the assay with SK-OV-3 ovarian, 80.3%; in the assay on IGROV1 ovarian it was 60.6%; with NCI/ADR-RES ovarian, 60.6%.
On to `C=CCn1c(SCC(=O)Nc2cccc(C(=O)/C=C/c3ccc(C)cc3)c2)nc2ccccc2c1=O`, for which the growth in the assay with EKVX NSCLC was 91.5%; with SN12C renal, 91.5%; with UO-31 renal, 63.9%; with TK-10 renal, 105%; in the assay with ACHN renal, 89.5%; in the assay on CAKI-1 renal, 80%. For the same compound, the growth was 85.9% in the assay on A498 renal; 98.4% in the assay on CCRF-CEM leukemia; 27.1% in the assay with RPMI-8226 leukemia; 82.1% in the assay on OVCAR-8 ovarian; 101% with OVCAR-5 ovarian; 84.9% with OVCAR-4 ovarian. Further, the growth was 113% in the assay on SK-OV-3 ovarian, 95.8% in the assay on IGROV1 ovarian, 101% with HS 578T breast and 84.5% in the assay with NCI/ADR-RES ovarian.
As to `COc1ccc(NC(=O)[C@H](C)N)cc1C(=O)Nc1cccc(-c2cc(=O)c3c(OC)c(OC)c(OC)cc3o2)c1`, the growth is 81.3% with EKVX NSCLC; 55.4% with SN12C renal; 29.7% in the assay on UO-31 renal; 70.7% in the assay with TK-10 renal; 54.2% in the assay with ACHN renal; 49% in the assay with CAKI-1 renal. Moreover, the growth was 50.9% with A498 renal; 52.9% with CCRF-CEM leukemia; 51.4% in the assay with MOLT-4 leukemia; 36.5% in the assay on SR leukemia; 44.1% in the assay with RPMI-8226 leukemia; 50.1% in the assay with OVCAR-8 ovarian. Further, the growth in the assay on OVCAR-5 ovarian is 102%; with OVCAR-4 ovarian, 62.4%; in the assay on SK-OV-3 ovarian it was 115%; with IGROV1 ovarian it was 56.7%; in the assay on HS 578T breast, 27.8%; in the assay with NCI/ADR-RES ovarian it was 63.8%.
Regarding `COc1ccc(/C(C)=C(\c2ccc(Cl)cc2)c2ccc(OCCN)cc2)cc1`, the growth with EKVX NSCLC is 87.2%; in the assay with SN12C renal, 78.3%; in the assay on UO-31 renal, 60.8%; with TK-10 renal, 119%; with ACHN renal, 84.9%; in the assay with CAKI-1 renal, 67.3%. Also, the growth in the assay on A498 renal was 90.1%; in the assay with CCRF-CEM leukemia, 66.1%; with RPMI-8226 leukemia, 67.1%; in the assay with OVCAR-8 ovarian, 88.7%; with OVCAR-5 ovarian it was 83.8%; with OVCAR-4 ovarian it was 90.3%. The growth was 131% with SK-OV-3 ovarian, 77.8% in the assay on IGROV1 ovarian, 89% in the assay with HS 578T breast and 89.1% in the assay on NCI/ADR-RES ovarian.
With `Cc1cc(=O)n2nc(-c3c[nH]c4ccccc34)sc2n1`, the growth in the assay with EKVX NSCLC was 95.3%; in the assay on SN12C renal, 94.5%; with UO-31 renal, 82.1%; with TK-10 renal, 128%; in the assay with ACHN renal, 96.1%; in the assay on CAKI-1 renal, 99.8%. The growth was 95.1% with A498 renal; 115% in the assay with CCRF-CEM leukemia; 128% in the assay with RPMI-8226 leukemia; 98.7% in the assay with OVCAR-8 ovarian; 101% in the assay with OVCAR-5 ovarian; 104% in the assay on OVCAR-4 ovarian. The growth is 103% in the assay on SK-OV-3 ovarian, 89.9% with IGROV1 ovarian, 96.4% in the assay on HS 578T breast and 98% in the assay on NCI/ADR-RES ovarian.
`N#Cc1ccc(S(=O)(=O)Nc2ccc(-c3cnc(N)[nH]3)cc2)cc1`: the growth with EKVX NSCLC is 105%; in the assay with SN12C renal it was 102%; with UO-31 renal, 89.7%; with TK-10 renal, 98.6%; in the assay on ACHN renal, 99.7%; in the assay on CAKI-1 renal, 92.3%. The growth was 101% with A498 renal; 98.2% in the assay on CCRF-CEM leukemia; 104% in the assay on RPMI-8226 leukemia; 101% in the assay with OVCAR-8 ovarian; 98.9% in the assay with OVCAR-5 ovarian; 104% with OVCAR-4 ovarian. Besides, the growth with SK-OV-3 ovarian is 106%; with IGROV1 ovarian it was 108%; in the assay with HS 578T breast, 98.3%; with NCI/ADR-RES ovarian it was 102%.
Take `COCCOc1ccc(-c2csc(NC(=O)CN3CCN(CCO)CC3)n2)cc1NS(=O)(=O)c1cccc2c(N(C)C)cccc12`: the growth is 80.5% in the assay with EKVX NSCLC; 81.1% in the assay on SN12C renal; 65.3% in the assay on UO-31 renal; 107% with TK-10 renal; 85.8% in the assay on ACHN renal; 92% with CAKI-1 renal. The growth was 79.4% in the assay on A498 renal; 46.3% in the assay on CCRF-CEM leukemia; 54.6% in the assay on RPMI-8226 leukemia; 81.2% with OVCAR-8 ovarian; 94.2% in the assay with OVCAR-5 ovarian; 96% in the assay on OVCAR-4 ovarian. The growth in the assay with SK-OV-3 ovarian was 92.9%; in the assay on IGROV1 ovarian it was 82.9%; in the assay with HS 578T breast, 70.1%; in the assay with NCI/ADR-RES ovarian, 97.2%.
In the case of `COc1cc2c3c(n(CCCN4CCCCC4)c(=O)c2cc1OC)-c1cc2c(cc1C3=O)OCO2`, the growth in the assay with EKVX NSCLC is -56.2% (active); in the assay with SN12C renal it was -72.1% (active); with UO-31 renal, -89.3% (active); with TK-10 renal, -87.2% (active); in the assay on ACHN renal it was -96.7% (active); in the assay on CAKI-1 renal it was -82.9% (active). The growth in the assay with A498 renal is 70.9%; in the assay on CCRF-CEM leukemia, -11.6% (active); in the assay on RPMI-8226 leukemia it was -47.3% (active); with OVCAR-8 ovarian, -63.6% (active); in the assay with OVCAR-5 ovarian, -96.1% (active); in the assay with OVCAR-4 ovarian, -74.1% (active). Moreover, the growth was 46% in the assay with SK-OV-3 ovarian, -68.7% (active) in the assay on IGROV1 ovarian, -51.2% (active) in the assay on HS 578T breast and -62% (active) with NCI/ADR-RES ovarian.
